Laboratory results taken from PubChem BioAssay (NCI).
This is part of a sample that, as a whole, favours compounds with a hit. Of some 79,000 tested, about 15% had one in any assay. Activity calls are given as the source filed them. No stated cut-off is given here; in the data, active means growth inhibition above about 70%; inactive means the rest.

Experiment: NCI Yeast Anticancer Drug Screen. Data for the sgs1 strain (AID 173);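 further: 0% = growth of vehicle-only control cultures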
Details: S. cerevisiae sgs1 mutant, hits give high values
Description: Growth inhibition of yeast strains with defined genetic alterations is measured as a screen for potential anti-cancer activity. Selected strains with alterations in DNA damage repair or cell cycle control were exposed to compounds and growth inhibition was measured relative to vehicle treated controls. The strain used in this assay is sgs1

| Structure (SMILES) | growth inhibition (at 1.2 µM) | growth inhibition (at 3.7 µM) | growth inhibition (at 11.0 µM) | growth inhibition (at 33.0 µM) | growth inhibition (at 100.0 µM) |
| --- | --- | --- | --- | --- | --- |
| O=S(=O)(c1cc(Cl)ccc1O)c1cc(Cl)ccc1O | 26% (inactive) | 91% (active) | 99% (active) | 99% (active) | 99% (active) |
| N#CC(=C1C=CC(=NO)C=C1)c1ccccc1 | 9% (inactive) | 50% (inactive) | 99% (active) | 99% (active) | 99% (active) |
| Nc1ccc2c(c1)sc1ccccc12 | -1% (inactive) | -1% (inactive) | -2% (inactive) | 46% (inactive) | 99% (active) |
| CCCCCCCCCCCCCCCCNC(=O)/C(=C\c1ccc(Cl)c(Cl)c1)NC(=O)c1ccccc1 | 2% (inactive) | 5% (inactive) | 5% (inactive) | 14% (inactive) | 49% (inactive) |
| Oc1ccc(C=Nc2ccccc2O)cc1 | 32% (inactive) | 36% (inactive) | 37% (inactive) | 51% (inactive) | 67% (inactive) |
| N#CC(=S)Nc1cccc(Cl)c1 | 2% (inactive) | 7% (inactive) | 24% (inactive) | 43% (inactive) | 70% (active) |
| CC(C)c1[nH]nc(C(N)=O)c1N=NN(C)C | -2% (inactive) | -6% (inactive) | 12% (inactive) | 51% (inactive) | 84% (active) |
| O=C1C=CC(=O)N1c1ccc(N2C(=O)C=CC2=O)cc1 | 41% (inactive) | 99% (active) | 99% (active) | 100% (active) | 99% (active) |
